Laboratory results reported in publication PMC11062922 (Nature Chemical Biology, 2023).
Read-outs that look alike come from different tables or passages of the source.

Tests used:
Parameters in all cases: species or system human, MV4-11 + K-562 + COLO205 + SK-N-BE2 + OVCAR-8
ADRBK1 = conditions: read-out: apparent Kd, n = 1
COX5A = conditions: read-out: apparent Kd; compound concentrations:100 nM and 1000 nM (sheet 'Samples'); n = 1
EPHA7 = conditions: read-out: apparent Kd; compound concentrations:100 nM and 1000 nM (sheet 'Samples'); n = 1
PIK3CB = conditions: read-out: apparent Kd; compound concentrations:100 nM and 1000 nM (sheet 'Samples'); n = 1
AKT3 = conditions: read-out: apparent Kd; compound concentrations: 100 nM and 1000 nM (sheet 'Samples'), CATDS: 1.9200970976664199E-2; n = 1
CDC42BPA = conditions: read-out: apparent Kd; compound concentrations: 100 nM and 1000 nM (sheet 'Samples'), CATDS: 2.9889506530370698E-2; n = 1
CDC42BPB = conditions: read-out: apparent Kd; compound concentrations: 100 nM and 1000 nM (sheet 'Samples'), CATDS: 7.2209321727509101E-2; n = 1
CDC42BPG = conditions: read-out: apparent Kd; compound concentrations: 100 nM and 1000 nM (sheet 'Samples'), CATDS: 5.7260921277851103E-2; n = 1
CDKL5 = conditions: read-out: apparent Kd; compound concentrations: 100 nM and 1000 nM (sheet 'Samples'), CATDS: 3.0884187274208798E-2; n = 1
CHEK1 = conditions: read-out: apparent Kd; compound concentrations: 100 nM and 1000 nM (sheet 'Samples'), CATDS: 4.9980963828105997E-2; n = 1
JAK2 = conditions: read-out: apparent Kd; compound concentrations: 100 nM and 1000 nM (sheet 'Samples'), CATDS: 2.4440515668024899E-2; n = 1
NUAK1 = conditions: read-out: apparent Kd; compound concentrations: 100 nM and 1000 nM (sheet 'Samples'), CATDS: 4.1044446827870798E-2; n = 1
NUAK2 = conditions: read-out: apparent Kd; compound concentrations: 100 nM and 1000 nM (sheet 'Samples'), CATDS: 3.8421609760156301E-2; n = 1
PKN1 = conditions: read-out: apparent Kd; compound concentrations: 100 nM and 1000 nM (sheet 'Samples'), CATDS: 3.7942588141146198E-2; n = 1
PKN2 = conditions: read-out: apparent Kd; compound concentrations: 100 nM and 1000 nM (sheet 'Samples'), CATDS: 2.7249776498222002E-2; n = 1
PKN3 = conditions: read-out: apparent Kd; compound concentrations: 100 nM and 1000 nM (sheet 'Samples'), CATDS: 1.9288035237500001E-2; n = 1
PRKAA1 = conditions: read-out: apparent Kd; compound concentrations: 100 nM and 1000 nM (sheet 'Samples'), CATDS: 2.2574550296483802E-2; n = 1
PRKAA2 = conditions: read-out: apparent Kd; compound concentrations: 100 nM and 1000 nM (sheet 'Samples'), CATDS: 1.9838935716802002E-2; n = 1
PRKACA = conditions: read-out: apparent Kd; compound concentrations: 100 nM and 1000 nM (sheet 'Samples'), CATDS: 9.6222688341774595E-2; n = 1
PRKACB = conditions: read-out: apparent Kd; compound concentrations: 100 nM and 1000 nM (sheet 'Samples'), CATDS: 7.2959241198541205E-2; n = 1
PRKAG1 = conditions: read-out: apparent Kd; compound concentrations: 100 nM and 1000 nM (sheet 'Samples'), CATDS: 2.1564965270821398E-2; n = 1
PRKAG2 = conditions: read-out: apparent Kd; compound concentrations: 100 nM and 1000 nM (sheet 'Samples'), CATDS: 2.8394039575996899E-2; n = 1
PRKCA = conditions: read-out: apparent Kd; compound concentrations: 100 nM and 1000 nM (sheet 'Samples'), CATDS: 4.1441031849898502E-2; n = 1
PRKCB = conditions: read-out: apparent Kd; compound concentrations: 100 nM and 1000 nM (sheet 'Samples'), CATDS: 3.5643049371418899E-2; n = 1
PRKCD = conditions: read-out: apparent Kd; compound concentrations: 100 nM and 1000 nM (sheet 'Samples'), CATDS: 5.5614379812914103E-2; n = 1
PRKCQ = conditions: read-out: apparent Kd; compound concentrations: 100 nM and 1000 nM (sheet 'Samples'), CATDS: 6.3184001345655702E-2; n = 1
PRKD2 = conditions: read-out: apparent Kd; compound concentrations: 100 nM and 1000 nM (sheet 'Samples'), CATDS: 1.9916010120102301E-2; n = 1
PRKG1 = conditions: read-out: apparent Kd; compound concentrations: 100 nM and 1000 nM (sheet 'Samples'), CATDS: 8.1540237220624201E-2; n = 1
PRKX = conditions: read-out: apparent Kd; compound concentrations: 100 nM and 1000 nM (sheet 'Samples'), CATDS: 3.8731961225305901E-2; n = 1
ROCK1 = conditions: read-out: apparent Kd; compound concentrations: 100 nM and 1000 nM (sheet 'Samples'), CATDS: 7.2769225266658799E-2; n = 1
ROCK2 = conditions: read-out: apparent Kd; compound concentrations: 100 nM and 1000 nM (sheet 'Samples'), CATDS: 5.7736516058252897E-2; n = 1
RPS6KA5 = conditions: read-out: apparent Kd; compound concentrations: 100 nM and 1000 nM (sheet 'Samples'), CATDS: 2.03243213098795E-2; n = 1
RPS6KB1 = conditions: read-out: apparent Kd; compound concentrations: 100 nM and 1000 nM (sheet 'Samples'), CATDS: 4.2911282581945501E-2; n = 1

## O=c1cc(N2CCOCC2)nc2n(Cc3ccccc3F)ccn12 [GSK2297428A]
ADRBK1; compound concentrations:100 nM and 1000 nM (sheet 'Samples')
  potency estimated from few doses: 1690 nM
COX5A
  potency estimated from few doses: 1300 nM
EPHA7
  potency estimated from few doses: 1660 nM
PIK3CB
  potency estimated from few doses: 385 nM

## COc1ccc(O)c(C(=O)c2ccc(C(=O)N[C@@H]3CCCNC[C@H]3NC(=O)c3ccncc3)cc2)c1F.Cl [RO4367842-001]
ADRBK1; compound concentrations: 100 nM and 1000 nM (sheet 'Samples'), CATDS: 2.1593661333857501E-2
  potency estimated from few doses: 587 nM
AKT3
  potency estimated from few doses: 1460 nM
CDC42BPA
  potency estimated from few doses: 129 nM
CDC42BPB
  potency estimated from few doses: 17.2 nM
CDC42BPG
  potency estimated from few doses: 25.7 nM
CDKL5
  potency estimated from few doses: 115 nM
CHEK1
  potency estimated from few doses: 33.5 nM
JAK2
  potency estimated from few doses: 294 nM
NUAK1
  potency estimated from few doses: 51.7 nM
NUAK2
  potency estimated from few doses: 60.9 nM
PKN1
  potency estimated from few doses: 62.9 nM
PKN2
  potency estimated from few doses: 182 nM
PKN3
  potency estimated from few doses: 1400 nM
PRKAA1
  potency estimated from few doses: 448 nM
PRKAA2
  potency estimated from few doses: 1090 nM
PRKACA
  potency estimated from few doses: 11.1 nM
PRKACB
  potency estimated from few doses: 17 nM
PRKAG1
  potency estimated from few doses: 592 nM
PRKAG2
  potency estimated from few doses: 155 nM
PRKCA
  potency estimated from few doses: 50.5 nM
PRKCB
  potency estimated from few doses: 74.4 nM
PRKCD
  potency estimated from few doses: 27.2 nM
PRKCQ
  potency estimated from few doses: 21.6 nM
PRKD2
  potency estimated from few doses: 1050 nM
PRKG1
  potency estimated from few doses: 14.2 nM
PRKX
  potency estimated from few doses: 59.6 nM
ROCK1
  potency estimated from few doses: 17 nM
ROCK2
  potency estimated from few doses: 25.4 nM
RPS6KA5
  potency estimated from few doses: 897 nM
RPS6KB1
  potency estimated from few doses: 46.5 nM
